Screens (PubChem BioAssay)
This is a sample that favours compounds with a hit; in the whole collection about 19% have one here.
HT1080 IDH1KD tx – toxicity to HT-1080 IDH1 knockdown cells (counter line); AID 686971; hit rate 2% among 360,000; Potency, µM (series often up to 46.1 µM), for inactives: top-dose activity, negative = toxicity, actives largely listed as cytotoxic; HT-1080 IDH1 knockdown viability, ATP luminescence, 48 h;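 further: potency means the concentration at half of the fitted maximal effect; 0% = DMSO wells and -100% = cell-free medium wells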
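IDH1KD HT-1080 cells, 750/well, RPMI + 5% FBS; compound pinned after 2 h settling; 48 h, 37 °C; CellTiter-Glo luminescence; % activity normalised to DMSO and no-cell wells; curves fitted, classed by r2 and efficacy.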
DT40 TDP1 CPT – growth inhibition of DT40 Tdp1-/-;hTDP1 cells with camptothecin (screen for TDP1 inhibitors). chicken DT40 Tdp1-/-;hTDP1 cells + 20 nM CPT, ATP luminescence, 48 h. Potency, µM (doses to about 46.2 µM), for the others: at the top dose activity change, negative = growth inhibition, actives largely listed as inhibitors. hit rate 12% among 420,000. AID 686979; further: potency means the concentration at half of the fitted maximal effect; nearly all actives have a fitted effect of over 55% in size
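Chicken DT40 Tdp1-/- cells stably complemented with human TDP1 were seeded at 400 cells/well in medium containing 20 nM camptothecin, exposed to pin-transferred compounds, and grown at 37 °C for at least 48 hr. Viability was read as ATP luminescence.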
DT40 TDP1 no CPT – qHTS for Inhibitors of human tyrosyl-DNA phosphodiesterase 1 (TDP1): qHTS in cells in absence of CPT | DT40 Tdp1-/- hTDP1 cells, no CPT, ATP luminescence, 48 h | Potency, µM (doses to about 46.2 µM), for the others: at the highest dose activity change, negative = growth inhibition, usual class: inhibitors | hit rate 15% among 420,000; further: potency means the concentration at half of the fitted maximal effect; nearly all actives have a fitted effect of over 55% in size
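Readout: luminescence from CellTiter-Glo after 30 min in the dark at RT. Cells: DT40 Tdp1-/- with stable hTDP1, 400/well. Exposure: compounds alone, ≥48 hr, 37 °C.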
HT1080NT lethal – kills 2HG-producing HT-1080-NT fibrosarcoma cells. HT-1080-NT fibrosarcoma viability, CellTiter-Glo ATP luminescence, 48 h. Potency, µM (top dose mostly 46.1 µM), without a hit: at the top dose activity, negative = less viability, actives largely listed as cytotoxic. hit rate 1.6% among 360,000;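 further: NT is the 2HG producing partner of a matched IDH1 knockdown line; potency means the concentration at half of the fitted maximal effect; 0% = DMSO-treated cells and -100% = media-only wells without cells; nearly all actives have a fitted effect of over 55% in size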
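HT-1080-NT fibrosarcoma cells (2HG-overproducing), 750 cells/well in RPMI with 5% FBS, dosed after 2 h and incubated 48 h at 37C. CellTiter-Glo luminescence normalized to DMSO and no-cell wells; concentration-response curves fitted and classed.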
IL-1B inflam inh – blocks inflammasome-driven IL-1 beta release; hit rate 4.7% among 360,000; activity change, % at 57.5 µM; THP-1 LPS/ATP IL-1B secretion, AlphaLISA, 16 h; active compounds read low; in the data active means activity change below about -50%; inconclusive means mostly about -30% to -49%
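THP-1 cells pretreated 1 hr with compounds (up to 57.5 uM final), then stimulated with LPS (250 ng/mL final) plus ATP (1.25 mM final); secreted IL-1B measured by AlphaLISA after 16 hr, decreased signal indicating inhibition.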
* = called active by the depositor; u = inconclusive; x = no result given; ! = not active in a repeat. Unless noted, the call rests on the fitted dose curve; in most records, active means well fitted curve in the direction sought with a large enough effect; inconclusive means small, poorly fitted or top-dose-only effect, or another doubt; inactive means no such curve, though single readings can be large; an effect the other way counts as inactive or inconclusive. Unless noted, on the % scale 0 is the no-effect control and ±100 the full control effect.

SMILES | HT1080 IDH1KD tx | DT40 TDP1 CPT | DT40 TDP1 no CPT | HT1080NT lethal | IL-1B inflam inh
COc1cc(-c2cc3nc(NCc4cccs4)ccn3n2)cc(OC)c1OC | u | 10.3µM* | 10.3µM* | u | -7.4
COc1cc(NC(=O)CCNC(=O)N2CC(=O)Nc3ccccc32)cc(OC)c1OC | -0.8% | 8.3% | 3.8% | 1.5% | 1.7
CCS(=O)(=O)Nc1cccc(C(=O)CC2(O)C(=O)Nc3ccccc32)c1 (stereo not drawn) | -5.4% | -10.3% | -25.9% | -0.2% | -14.0
COc1ccc2c(c1)C1NC(=S)NC(C)(O2)C1C(=O)Nc1ccccc1C (stereo not drawn) | -0.4% | -10.1% | -17.4% | -0.6% | -1.0
CC(=O)N1CCCc2cc(S(=O)(=O)N3CCCC(C(=O)Nc4ccc(C)cc4C)C3)ccc21 (stereo not drawn) | -5.6% | -26.6% | u | 4.6% | 21.1
O=C(N/N=C/c1cccc2nccnc12)c1ccncc1 | u | u | u | -22.8% | 33.3
CC(C)c1ccc(NC(=O)[C@@H]2CCC(=O)N2C2OC(=O)c3ccccc32)cc1 (stereo partly drawn) | 6.1% | -5.8% | -18.1% | 1.0% | 12.6
CCNC(=O)CSc1nc2ccccc2c(=O)n1-c1cccc(OC)c1 | 3.3% | 0.0% | -7.7% | 7.1% | -16.8
Oc1ccc(C[C@H]2CN([C@@H](Cc3ccccc3)CN3CCCC3CN3C(=S)NC[C@@H]3Cc3ccccc3)C(=S)N2CC2CCCCC2)cc1 (stereo partly drawn) | -14.9% | u | 16.4µM* | -20.2% | 10.8
COCOc1cccc(CN2CCC2(C)C(=O)Nc2ccc(OC)c(OC)c2)c1 (stereo not drawn) | 20.0% | 16.4µM* | 23.1µM* | -10.2% | -8.2
Cn1c(NCC2CCCCC2)nc2cc(-c3ccsc3)sc2c1=O | 0.5% | 25.9µM* | u | 19.4% | 11.8
C=CCN1CCc2cc(O)c(O)cc2[C@H](c2ccccc2)C1 | x | u | 26.6µM* | x | x
CCc1ccc(CN(C(=O)COc2c(C)cccc2C)C2CCS(=O)(=O)C2)cc1 (stereo not drawn) | -15.7% | u | u | 0.4% | u
COc1cc2c(cc1OC)C(C)N(C(=O)c1cc3c(s1)-c1ccccc1OC3)CC2 (stereo not drawn) | u | u | 20.6µM* | u | -16.1
CCCCCC(=O)N1C[C@@H](O)[C@H](n2cc(C3CC3)nn2)C[C@@H]1c1ccc(Cl)cc1 | -1.7% | -21.6% | -31.9% | -7.9% | -17.3
Cc1ccc(NC(=O)C2CCN(c3ncnc4sc(C)c(C)c34)CC2)cc1S(=O)(=O)N(C)C | -18.9% | 13µM* | 9.2µM* | -6.5% | -9.8
CCCN1C(=O)c2[nH]nc(-c3ccccc3O)c2C1c1ccc(OCc2ccccc2)c(OCC)c1 (stereo not drawn) | x | 23.1µM* | 16.4µM* | x | x
CCOC(=O)c1cc2c(=O)n3cccc(C)c3nc2n(Cc2ccco2)c1=NC(=O)c1ccccc1 | 9.3% | 29.1µM* | u | 3.6% | 14.7
CC1CCCC(C)N1C(=O)COC(=O)c1cc(F)c(F)cc1Cl (stereo not drawn) | 10.6% | -5.2% | 7.8% | 8.5% | -2.6
COc1ccccc1C(=O)N1CCN(C(=O)[C@H]2O[C@@H](n3ccc(N)nc3=O)[C@H](O)[C@@H]2O)CC1 | 8.8% | 0.3% | 6.3% | 23.4% | -20.2
CCc1ccc(OC2(C)CCN(Cc3ccc(SC)cc3)C2)cc1 (stereo not drawn) | u | u | u | u | -7.1
COC(=O)c1cc(Nc2cc(C)c3c(O)cccc3n2)cc(C(=O)OC)c1 | -13.3% | 20.6µM* | 13µM* | -26.0% | -20.8
Cc1cc(C(=O)NC2CCCCC2)c(C)n1-c1ccc(F)cc1 | -2.6% | u | u | 0.0% | -82.9*
Cc1cccc(N2CCN(C3CCCCC3NS(=O)(=O)c3ccccc3)CC2C)c1 (stereo not drawn) | u | u | u | u | 17.8
COc1ccc(/C=N/n2cnc3c([nH]c4ccc(F)cc43)c2=O)cc1CSc1ccccn1 | 24.4% | 1.16µM* | 7.31µM* | 28.5% | 2.7
SMILES | HT1080 IDH1KD tx | DT40 TDP1 CPT | DT40 TDP1 no CPT | HT1080NT lethal | IL-1B inflam inh
CCCn1c2ccccc2c2cnn(CC(=O)NCCN(CC)CC)c(=O)c21 | u | -19.6% | u | u | -91.5*
COC(=O)c1c(-c2ccc(N(C)C)cc2)oc2c1C(OC)CCC2 (stereo not drawn) | -24.8% | u | 18.4µM* | -10.4% | -9.8
COCCNC(=S)N/N=C(\C)c1cc2ccccc2o1 | 14.9% | u | 18.4µM* | 18.1% | 11.5
Cc1ccccc1NC(=O)CCn1nc(-c2ccc(Cl)cc2)c2ccccc2c1=O | x | u | -27.6% | x | x
Cc1ccc(/C=C(\NC(=O)c2ccccc2)C(=O)NC2CCN(Cc3ccccc3)CC2)o1 | 14.2% | 2.8% | 5.4% | 11.8% | -20.7
CCOC(=O)N1CCc2c(sc3c2c(=O)n(Cc2ccccc2)c(=O)n3Cc2cccc(Cl)c2)C1 | x | 10.3µM* | 20.6µM* | x | x
CCSC1=NC2(CCCCC2)Nc2sc3c(c21)CCCC3 | -1.1% | 23.1µM* | u | -16.1% | -22.2
CC(C)C(=O)NCCc1nc2ccccc2n1CCOc1ccccc1 | 5.2% | -27.9% | u | -2.1% | 9.9
CC(C)Cn1c(=O)c2c(nc3n2CCCN3CCc2ccccc2)n(C)c1=O | -22.0% | 16.4µM* | 14.6µM* | -3.1% | u
Cn1nc(-c2ccc(OCC(N)=O)cc2)c2ccccc2c1=O | 2.5% | -1.7% | 2.0% | 10.0% | 10.0
Cc1cccc(NC(=O)c2ccc(Cl)c(S(=O)(=O)N3CCc4ccccc43)c2)n1 | u | 23.1µM* | u | -20.4% | -12.6
CC(C)(C#CC(O)(c1ccccc1)c1ccccc1)N1CCCC1 | -0.6% | -29.5% | -17.9% | -2.5% | -20.8
Clc1ccc(-c2cnc3cccnn23)cc1 | -12.4% | u | u | -15.1% | 10.4
CC1=NN(C(=O)c2csc(C(C)C)c2)C(O)(C(F)(F)F)C1 (stereo not drawn) | 3.5% | 0.731µM* | 1.03µM* | 0.5% | 11.6
CCCCC1(COC(=O)CCC(=O)O)C(=O)N(c2ccccc2)N(c2ccccc2)C1=O | 5.0% | 0.0023µM*! | u | -7.9% | -3.7
COc1ccc(-n2nnnc2SCC(=O)Nc2ccc3c(c2)OCCO3)cc1OC | -4.2% | u | 9.2µM* | -26.7% | 0.0
CCS(=O)(=O)c1ncc(Cl)c(C(=O)Nc2ccc(C)cc2)n1 | 14.6µM* | 1.64µM* | 1.84µM* | 18.4µM* | -98.8*
Cc1ccc2nc(SCC(=O)Nc3cccc(S(=O)(=O)N(C)C)c3)[nH]c2c1 | -12.9% | u | 16.4µM* | -14.9% | -20.6
Cc1cccc2c(=O)c(C(=O)NCCCN3CCOCC3)c[nH]c12 | -0.4% | 1.3% | 1.9% | -1.2% | 5.3
COc1ccc(OC)c(NC(=O)C2CCCN(S(=O)(=O)c3c(C)nn(C)c3C)C2)c1 (stereo not drawn) | 7.1% | u | 20.6µM* | 2.4% | -11.5
